Screening data deposited in PubChem BioAssay by The Scripps Research Institute Molecular Screening Center.
ssDAF-12 act – activates DAF-12 receptor from parasite S. stercoralis; HEK293 ssDAF-12/GRIP1 lit1-tk-luc reporter, luminescence; % of 3 µM dafachronic acid response; activation, % at 6.8 µM; hit rate 1% among 370,000; AID 652126;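 active = activation above the mean over all tested compounds plus 3 SD, cut at about 0.9% in these data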;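 also: 0% = DMSO-only wells and 100% = 3 µM delta7-dafachronic acid wells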
DAX1 inh-1 – DAX1 (NR0B1) inhibition, primary screen; HEK293T StAR-luciferase reporter, SF-1/DAX-1 repression relief; inhibition, % at 6.8 µM; hit rate 1.1% among 370,000; AID 652010;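 active = inhibition above the mean over all tested compounds plus 3 SD, cut at about 3.6% in these data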;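 also: 0% = DAX-1 cells with DMSO and 100% = cells lacking DAX-1 with DMSO; higher inhibition means more luminescence from relief of DAX-1 repression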
DAX1 inh-2 – inhibitors of human orphan nuclear receptor DAX1 (NR0B1); hit rate 0.99% among 340,000; inhibition, % at 6.75 µM; P51843; HEK293 Gal4-DAX1 luciferase reporter, luminescence;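 active = inhibition above the mean over all tested compounds plus 3 SD, cut at about 4.2% in these data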;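 also: 0% = DAX1-transfected cells with DMSO and 100% = empty-vector control cells with DMSO; inhibition shows as a rise in luminescence from relieved DAX1 repression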
hcDAF-12 act – activates DAF-12 receptor from parasite H. contortus | hit rate 1.4% among 370,000 | activation, % at 6.8 µM | HEK293 hcDAF-12 lit1-tk-luc reporter, luminescence; 0% DMSO, 100% Δ7-dafachronic acid;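 active = activation above the mean of all tested compounds plus 3 SD, cut at about 5.5% in these data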;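 also: 100% = response to 3 µM Δ7-dafachronic acid high control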
SMARCA2 act – SMARCA2 function activation, primary screen | hit rate 1% among 370,000 | activation, % at 9.1 µM | MG213 cells, MMTV-luciferase reporter, dexamethasone, overnight; in the data active = activation above about 7.8%;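 also: 0% = vehicle wells and 100% = reference activator wells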
hgDAF12 agonist – agonists of H. glycines DAF-12 nuclear receptor; HEK293 GAL4-hgDAF12 UAS-luciferase reporter, agonist luminescence; normalized to butyrate control; activation, % at 6.8 µM; hit rate 1.8% among 370,000; AID 687014;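 active = activation above a cutoff set at the mean of all screened compounds plus 3 SD, cut at about 10% in these data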;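 also: 0% = DMSO wells and 100% = sodium butyrate wells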
LXRb hcDAF ctr – activates human LXR-beta, counter-screen for hcDAF-12 agonists. AID 743027. HEK293 Gal4-LXR tk-luc reporter, luminescence, 24 h; normalized: DMSO 0%, positive control 100%. shares compounds with hcDAF-12 act. activation, % at 6.8 µM. 3,400 tested, under 10 active;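 active = mean percent activation of the reporter above a cutoff set as the average over tested compounds plus their standard deviation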
Target sequence (P55055 whole entry, looked up, the tested form may be a part): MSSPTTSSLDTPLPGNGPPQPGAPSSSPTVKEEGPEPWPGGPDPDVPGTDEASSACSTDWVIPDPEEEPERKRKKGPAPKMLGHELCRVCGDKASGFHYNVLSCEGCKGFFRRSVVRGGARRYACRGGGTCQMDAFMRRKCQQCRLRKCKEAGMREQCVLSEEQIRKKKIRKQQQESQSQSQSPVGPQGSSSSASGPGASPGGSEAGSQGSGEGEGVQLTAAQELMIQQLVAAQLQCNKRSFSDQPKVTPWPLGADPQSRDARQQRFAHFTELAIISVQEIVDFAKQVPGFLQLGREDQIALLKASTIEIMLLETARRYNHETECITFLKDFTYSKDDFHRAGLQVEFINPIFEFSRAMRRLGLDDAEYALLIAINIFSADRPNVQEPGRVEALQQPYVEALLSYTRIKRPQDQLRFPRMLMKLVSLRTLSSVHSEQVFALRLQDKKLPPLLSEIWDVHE
hcDAF12 conf – hcDAF-12 agonism, confirmation assay; shares compounds with hcDAF-12 act; HEK293 hcDAF-12 lit1-tk-luc reporter, luminescence; % of Δ7-dafachronic acid response; activation, % at 6.8 µM; hit rate 61% among 3,400; AID 743032;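 active = mean activation across triplicate tests above the threshold derived from the earlier primary screen, cut at about 5.5% in these data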;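 also: 0% = DMSO only wells and 100% = 3 µM Δ7-dafachronic acid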
Active calls of the source: *; / = no result given. A selection: hits, their analogues and other compounds. The true share with any hit is near 4.8%.

SMILES | ssDAF-12 act | DAX1 inh-1 | DAX1 inh-2 | hcDAF-12 act | SMARCA2 act | hgDAF12 agonist | LXRb hcDAF ctr | hcDAF12 conf
Cc1ccc(-c2cc(-c3ccccc3)no2)cc1 | 1.8* | 3.7* | 2 | 14* | 7 | 14* | 2 | 14*
Cc1ccc(C(=O)NCc2ccc3c(c2)CCO3)cc1C | -2 | 1 | 2 | -2 | 2 | 4 | / | /
c1ccc2sc(NCC3CCCO3)nc2c1 (stereo unspecified) | 0 | 4.2* | 4 | 8.2* | 2 | 10 | 1 | 4
Cc1ccc2[nH]c(=O)c(C(c3nnnn3C3CCCC3)N3CCCc4ccccc43)cc2c1 (stereo unspecified) | 0 | 1 | 0 | 6.7* | -1 | 2 | 0 | 4
O=C(NCC(c1ccco1)N1CCCCC1)c1cccs1 (stereo unspecified) | -1 | 1 | 0 | 3 | -6 | 0 | / | /
O=C(N=Nc1c(O)[nH]c2ccccc12)c1ccc(CN2CCOCC2)cc1 | -1 | 1 | 2 | -1 | -3 | 2 | / | /
Cc1ccc2cn[nH]c2c1N | 1 | -1 | 0 | 6.9* | 0 | 3 | 0 | 4
CCC(=O)Nc1cc2nn(-c3ccccc3)nc2cc1Cl | 0 | 2 | 1 | 7.3* | 2 | 8 | 2 | 13*
COc1ccccc1C(=O)NNC(=O)c1cccc(F)c1 | 1.2* | 3.9* | 0 | 10* | 4 | 7 | 1 | 11*
Cn1c(=O)c(=O)n(C)c2cc(S(=O)(=O)N3CCN(Cc4ccc(F)cc4)CC3)ccc21 | 0 | 0 | / | -1 | 0 | 1 | / | /
C#CCCC(=O)Nc1sc2c(c1-c1nc3ccccc3s1)CCN(C(C)C)C2 | 0 | / | / | 9.7* | / | 8 | 0 | 2
CC1(C)CC(=O)c2sc(N3CCCCC3)nc2C1 | 0 | 1 | 3 | 1 | 4 | 4 | / | /
COc1ccc(NC(=O)N(CCc2c(C)[nH]c3ccccc23)Cc2cccs2)cc1OC | -1 | -3 | / | -2 | -6 | 1 | / | /
O=C(Nc1ccccc1)c1ccc(-c2ccc([N+](=O)[O-])cc2)o1 | -1 | 0 | 1 | 0 | 4 | 4 | / | /
COc1ccc(N=Nc2ccc3ccccc3c2)c(O)c1 | 0 | 1 | 4 | 8.1* | 0 | 5 | 2 | 12*
O=CN1Cc2[nH]c3ccccc3c2N(c2ccc(Cl)cc2)C1=O | 1.1* | 0 | -1 | 7.0* | -1 | 2 | 0 | 3
CN(C)c1ccc(N=Cc2nc(-c3ccccc3)oc2OC(=O)c2ccccc2)cc1 | -1 | 2 | 1 | 6.8* | 6 | 13* | 0 | 4
O=C(O)c1cccc(N/N=C/c2sc(N3CCOCC3)nc2-c2ccccc2)c1 | -1 | 1 | 0 | 7.5* | 5 | 9 | 0 | 3
CCn1c(COc2ccc(Cl)cc2)nnc1SCC(=O)Nc1ccc(Oc2ccccc2)cc1 | -1 | 0 | / | -2 | -5 | 0 | / | /
O=C(C[n+]1ccc(C(=O)N/N=C/c2ccc(OCc3ccccc3)cc2)cc1)c1ccccc1 | 0 | 0 | 0 | 7.5* | 0 | 5 | 0 | 2
O=C(Nc1nccc(-c2cccs2)n1)c1cccs1 | 0 | 0 | 3 | 7.1* | 6 | 7 | 0 | 6.8*
Fc1ccc(-c2nc3c(Cl)cc(C(F)(F)F)cn3c2Cl)cc1 | 0 | 1 | 7.9* | 9.6* | 4 | 6 | 1 | 8.7*
Cc1ccc(-c2cc(C(=O)Nc3cc(C)ccc3O)no2)cc1 | -1 | -1 | 1 | 0 | 3 | 2 | / | /
Cc1ccc(/C=N/NC(=O)c2ccncc2)o1 | -2 | -1 | 2 | 0 | 1 | -1 | / | /
CC(c1ccccc1)n1cc(C(=O)N2CCCC2)nn1 (stereo unspecified) | -1 | -1 | / | 0 | 0 | 2 | / | /
SMILES | ssDAF-12 act | DAX1 inh-1 | DAX1 inh-2 | hcDAF-12 act | SMARCA2 act | hgDAF12 agonist | LXRb hcDAF ctr | hcDAF12 conf
Fc1cccc2sc(Nc3nc4cc5c(cc4s3)OCCO5)nc12 | 0 | 2 | 1 | 10* | 3 | 2 | 2 | 20*
Cc1[nH]n(C(N)=S)c(=O)c1N=Nc1ccc(Br)cc1 | 0 | 1 | 2 | 7.3* | 4 | 5 | 1 | 14*
O=C(O)c1cccc(N/N=C/c2cccc3ccccc23)c1 | 0 | 1 | -3 | 7.5* | 1 | 13* | 2 | 11*
COC(=O)[C@]12C[C@H](CC(=O)N3CCCCC3)C(=O)N(Cc3ccco3)C1=C[C@H](COCc1ccccc1)O[C@@H]2C | -1 | -2 | / | 0 | -1 | 0 | / | /
CC(=O)Oc1ccc(C(=O)[C@H]2[C@H]3C(=O)N(c4ccccc4)C(=O)[C@H]3[C@@H]3C=CC=NN32)cc1 | 0 | 0 | 3 | 8.1* | -1 | 2 | 0 | 5
COc1ccc(S[C@]2(C(=O)N3CCN(C(C)=O)CC3)CC(=O)N(C(=O)Nc3ccc(C)c(Cl)c3)[C@@H]2c2ccc(OC)cc2)cc1 | -2 | -1 | / | -1 | 0 | 2 | / | /
O=C(Cn1nc(-c2ccccc2)ccc1=O)NCCc1ccc(F)cc1 | -1 | -1 | / | 0 | -3 | 0 | / | /
O=C(CSc1ncc(-c2ccccc2)n1C1CCCC1)N1CCc2ccccc21 | 0 | 0 | 0 | 7.4* | 1 | 6 | 0 | 3
Cc1nc2ccc(C(=O)N3CCN(C(=O)C(Cl)Cl)CC3)cc2n1C1CCCC1 | -1 | -2 | / | 0 | -6 | -3 | / | /
Cc1cc(O)cc(=O)n1-c1cccc(C(F)(F)F)c1 | -1 | -1 | / | -1 | -4 | 0 | / | /
COc1ccc2c(/C=N/Nc3ccc(C(=O)O)cc3)c[nH]c2c1 | 0.9* | 2 | -1 | 10* | 7 | 7 | 1 | 10*
N#Cc1ccc(/C=C2\CC3(OC(=O)c4ccc(F)cc4)CCCN2C3)cc1 (stereo unspecified) | -1 | 0 | / | -2 | -4 | 2 | / | /
O=C(NCCc1cccs1)c1ccc(Cl)cc1 | 1 | 3 | -2 | 7.6* | 0 | 11* | 1 | 2
c1ccc2c(c1)CCCN2Cc1nnc2n1CCCCC2 | 1.0* | 1 | 0 | 7.7* | 7 | 2 | 0 | 4
O=C(C[n+]1cc(-c2ccc(F)cc2)n2c1CCC2)Nc1nc(-c2ccccc2)cs1 | 0 | 0 | 1 | 5 | -1 | 3 | / | /
Clc1ccccc1-c1ccc(/C=N/Nc2nncc(-c3ccccc3)n2)o1 | 0 | 0 | -2 | 10* | -3 | 0 | 0 | 3
